# Unmarked numbers belong to inactive results. Inconclusive results are not listed. Where a call stands in place of a potency, no number is given. Calls of active or inactive are those of the source. Unless noted, calls follow the shape of the dose curve; as a rule, active = well fitted curve in the direction sought with a large enough effect in the repeat runs; inconclusive = weak or mixed curves; inactive = no such curve, though single readings can be large; an effect the other way counts as inactive or inconclusive.
# Key:
# [1] = qHTS assay for small molecule agonists of the p53 signaling pathway - cell viability (AID 651633; calls by dose curve;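 also: p53RE-bla HCT reporter cells with a stable beta-lactamase p53 reporter; series mostly up to about 83 µM; nearly all actives have a fitted effect of over 30% in size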)
# Summary of the method: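 Viability counter-read: CellTiter-Glo luminescence (30 min, room temperature) in the same p53RE-bla plates. These plates had been exposed to compounds for 16 h at 37 C.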
# [2] = qHTS assay for small molecules that induce genotoxicity in human embryonic kidney cells expressing luciferase-tagged ATAD5 - cell viability (AID 651634; calls by dose curve; also: nearly all actives have a fitted effect of over 25% in size)
# Summary of the method: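 Seeding of 2,000 HEK293T ATAD5-luciferase cells per well preceded pin-tool compound transfer. Plates sat 15.5 hr at 37C under 5% CO2, then fluorescence was read after 30 min with CellTiter-Fluor.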
# [3] = qHTS assay for small molecule disruptors of the mitochondrial membrane potential - cell viability (AID 720634; calls by dose curve;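 also: human HepG2 liver cancer cells; series mostly up to about 83 µM; nearly all actives have a fitted effect of over 20% in size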)
# Summary of the method: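 Measuring cytotoxicity alongside mitochondrial potential, the screen quantified ATP by luminescence in HepG2 cells after 1 hr compound incubation and a 30 min room-temperature CellTiter-Glo step.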
# [4] = qHTS assay for small molecule disruptors of the mitochondrial membrane potential (AID 720635); also: potency is read from the fitted curve at half-maximal effect
# Summary of the method: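 Mitochondrial membrane potential tracked with Mito-MPS dye, red aggregates (ex 540/em 590 nm) against green monomers (ex 490/em 535 nm). Compound treatment 1 hr at 37C, dye 30 min in HepG2.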
# [5] = qHTS assay to test for compound auto fluorescence at 590 nm (red) in HepG2 cells (AID 720674)
# Summary of the method: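 Red autofluorescence (Ex/Em 540/590 nm, Rose Bengal sodium equivalents) was measured in HepG2 cells, 2,000 per well in MEM plus 10% FBS, plated overnight at 37 C. Readings were taken 1 hr after adding 23 nL compound or DMSO, at 37 C and 5% CO2.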
# [6] = qHTS assay to test for compound auto fluorescence at 460 nm (blue) in HEK293 cells (AID 720678)
# Summary of the method: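 HEK293 cells (2,000 per well, medium with 10% dialyzed FBS) attached for 4-5 hr at 37C, then received compound and stood overnight at 37C, 5% CO2. Blue fluorescence was read at Ex/Em 405/460 nm and expressed relative to triamterene.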
# [7] = qHTS assay to test for compound auto fluorescence at 535 nm (green) in HEK293 cells (AID 720680)
# [8] = qHTS assay to test for compound auto fluorescence at 460 nm (blue) in HEK293 cell free culture (AID 720681)
# Summary of the method: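 Blue fluorescence (Ex 405/Em 460 nm, triamterene-equivalent) was read immediately after pin transfer of compound or DMSO into medium (DMEM, 10% FBS) without cells.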
# [9] = qHTS assay to test for compound auto fluorescence at 535 nm (green) in HEK293 cell free culture (AID 720682)
# Summary of the method: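 Each library compound, or DMSO control, is added by pintool to medium alone, comprising DMEM and 10% FBS. Emission at 535 nm following 485 nm excitation is quantified against fluorescein.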
# [10] = qHTS assay to test for compound auto fluorescence at 590 nm (red) in HepG2 cell free culture (AID 720684)
# Summary of the method: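 Plate contents were MEM with 10% FBS plus test compound or DMSO, no cells. Fluorescence was recorded with 540 nm excitation and 590 nm emission.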
# [11] = qHTS assay to test for compound auto fluorescence at 460 nm (blue) in HepG2 cell free culture (AID 720685)
# Summary of the method: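 Compound (23 nL) or DMSO pinned into cell-free MEM with 10% FBS; blue fluorescence read at 405/460 nm excitation/emission, expressed as auto-fluorescence equivalency to triamterene.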
# [12] = qHTS assay to test for compound auto fluorescence at 535 nm (green) in HepG2 cell free culture (AID 720686)
# [13] = qHTS assay to test for compound auto fluorescence at 460 nm (blue) in HepG2 cells (AID 720687)
# Summary of the method: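 Blue-channel autofluorescence (Ex/Em 405/460 nm, triamterene-equivalent) was measured after 1 hr compound exposure at 37 C, 5% CO2. Cells were HepG2, plated overnight at 37 C in MEM plus 10% FBS.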
# [14] = target: Glucocorticoid receptor (Homo sapiens) (UniProt P04150); experiment: qHTS assay to identify small molecule agonists of the glucocorticoid receptor (GR) signaling pathway (AID 720691; active = well fitted activation curve with a large enough effect in the signal ratio in the repeat runs, not every such curve was filed as active; the % refers to the signal ratio; also: potency is read from the fitted curve at half-maximal effect)
# Chain of Glucocorticoid receptor (Homo sapiens) (P04150 whole entry, looked up): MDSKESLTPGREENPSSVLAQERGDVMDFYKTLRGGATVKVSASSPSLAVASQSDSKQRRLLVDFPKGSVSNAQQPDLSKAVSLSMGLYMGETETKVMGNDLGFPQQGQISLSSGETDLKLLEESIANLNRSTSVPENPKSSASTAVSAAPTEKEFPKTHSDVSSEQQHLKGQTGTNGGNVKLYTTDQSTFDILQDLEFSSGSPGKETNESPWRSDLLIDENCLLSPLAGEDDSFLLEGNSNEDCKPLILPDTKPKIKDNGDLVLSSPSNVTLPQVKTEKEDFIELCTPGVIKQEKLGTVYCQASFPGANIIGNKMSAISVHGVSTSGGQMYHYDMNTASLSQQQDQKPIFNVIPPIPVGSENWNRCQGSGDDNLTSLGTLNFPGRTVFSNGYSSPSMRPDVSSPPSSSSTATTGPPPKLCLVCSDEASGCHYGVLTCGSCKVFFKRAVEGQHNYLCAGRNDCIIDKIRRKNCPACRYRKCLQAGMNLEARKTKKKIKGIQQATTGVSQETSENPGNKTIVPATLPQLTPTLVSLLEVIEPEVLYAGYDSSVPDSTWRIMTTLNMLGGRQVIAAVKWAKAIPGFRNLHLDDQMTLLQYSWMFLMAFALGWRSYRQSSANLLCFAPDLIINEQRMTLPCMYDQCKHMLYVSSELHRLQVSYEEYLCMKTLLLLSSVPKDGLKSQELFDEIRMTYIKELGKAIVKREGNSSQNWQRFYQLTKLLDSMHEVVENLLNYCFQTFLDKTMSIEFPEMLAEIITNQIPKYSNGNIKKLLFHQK
# Summary of the method: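 Reporter read-out: fluorescence intensity following 2 h room-temperature LiveBLAzer B/G FRET substrate loading. Prior step: GR-bla HeLa cells held 4 h, then treated 18 h at 37 C.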
# [15] = qHTS assay for small molecules that induce genotoxicity in human embryonic kidney cells expressing luciferase-tagged ATAD5 (AID 651632); also: nearly all actives have a fitted effect of over 15% in size; also: potency is read from the fitted curve at half-maximal effect
# Summary of the method: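 Reporter cells (HEK293T) express luciferase-tagged ATAD5, a protein that accumulates after DNA damage. Treat 16 hr at 37C/5% CO2, add Amplite, wait 30 min at RT, and read luminescence.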
# [16] = qHTS assay to test for compound auto fluorescence at 535 nm (green) in HepG2 cells (AID 720675)
# [17] = qHTS assay to test for compound auto fluorescence at 590 nm (red) in HEK293 cells (AID 720679)
# Summary of the method: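 HEK293 cells (2,000/well, medium with 10% dialyzed FBS) attached for 4-5 hr at 37C, received 23 nL compound and were incubated overnight at 37C, 5% CO2. Red fluorescence was then read at 540/590nm Ex/Em, referenced to Rose Bengal sodium.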
# [18] = qHTS assay to test for compound auto fluorescence at 590 nm (red) in HEK293 cell free culture (AID 720683)
# Summary of the method: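 Red-channel autofluorescence of compounds in culture medium (DMEM, 10% FBS), no cells, measured at 540/590 nm. Rose Bengal sodium is the reference fluorophore for equivalence.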
# [19] = target: Glucocorticoid receptor (Homo sapiens) (UniProt P04150); experiment: qHTS assay to identify small molecule antagonists of the glucocorticoid receptor (GR) signaling pathway (AID 720692; active = well fitted inhibition curve with a large enough effect in the signal ratio in the repeat runs, not every such curve was filed as active; the % refers to the signal ratio; also: potency is read from the fitted curve at half-maximal effect)
# Summary of the method: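 Dexamethasone (5 nM final) stimulated a stably integrated GRE-beta-lactamase reporter in HeLa cells during 18 h co-incubation with compounds; signal was quantified as fluorescence intensity of B/G FRET substrate after 2 h.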
compound,measurement,setting,value
CC(=O)OCC(=O)[C@@]12OC(C)(C)O[C@@H]1C[C@H]1[C@@H]3C[C@H](F)C4=CC(=O)C=C[C@]4(C)[C@@]3(F)[C@@H](O)C[C@@]12C,Potency,[1],inactive
same,Potency,[2],inactive
same,Potency,[3],inactive
same,Potency,[4],inactive
same,"fluorescence, relative to Rose Bengal",[5],0.821% [at 18.6 µM]
same,"fluorescence, % of triamterene",[6],-0.188% [at 18.6 µM]
same,"fluorescence, % of fluorescein",[7],-0.0611% [at 18.6 µM]
same,"fluorescence, % of fluorescent control",[8],-0.0905% [at 18.6 µM]
same,activity change,[9],-0.0593% [at 18.6 µM]
same,"fluorescence, % of Rose Bengal",[10],-0.181% [at 18.6 µM]
same,"fluorescence, % of fluorescent control",[11],-0.0666% [at 18.6 µM]
same,"fluorescence, % of fluorescein control",[12],-0.0467% [at 18.6 µM]
same,"fluorescence, % of fluorescent control",[13],0.231% [at 18.6 µM]
same,Potency,[14],0.0064 µM (active)
Nc1ccc(Cl)cc1[N+](=O)[O-],Potency,[15],inactive
same,Potency,[3],inactive
same,outcome,[5],inactive
same,outcome,[16],inactive
same,Potency,[6],inactive
same,outcome,[17],inactive
same,outcome,[9],inactive
same,outcome,[18],inactive
same,outcome,[10],inactive
same,Potency,[11],inactive
same,Potency,[13],inactive
COCCOC(=O)C1=C(C)NC(C)=C(C(=O)OC/C=C/c2ccccc2)C1c1cccc([N+](=O)[O-])c1 (stereo unspecified),Potency,[15],inactive
same,Potency,[2],inactive
same,Potency,[4],10.6 µM (active)
same,outcome,[5],inactive
same,outcome,[16],inactive
same,Potency,[6],inactive
same,outcome,[17],inactive
same,outcome,[9],inactive
same,outcome,[18],inactive
same,outcome,[10],inactive
same,Potency,[11],inactive
same,outcome,[12],inactive
same,Potency,[13],inactive
same,Potency,[14],inactive
same,Potency,[19],10.7 µM (active)
O=C(CCC1CCN(Cc2ccccc2)CC1)c1ccc2c(c1)NCCCC2,Potency,[15],inactive
same,Potency,[1],inactive
same,Potency,[2],inactive
same,outcome,[5],inactive
same,Potency,[6],inactive
same,outcome,[17],inactive
same,outcome,[9],inactive
same,outcome,[18],inactive
same,outcome,[10],inactive
same,Potency,[11],inactive
same,outcome,[12],inactive
same,Potency,[13],inactive
CC(CCc1ccc2c(c1)OCO2)NN (stereo unspecified),Potency,[15],inactive
same,Potency,[2],inactive
same,Potency,[3],inactive
same,Potency,[4],inactive
same,outcome,[5],inactive
same,Potency,[6],inactive
same,outcome,[17],inactive
same,outcome,[7],inactive
same,Potency,[8],inactive
same,outcome,[9],inactive
same,outcome,[18],inactive
same,outcome,[10],inactive
same,Potency,[11],inactive
same,outcome,[12],inactive
same,Potency,[13],inactive
same,Potency,[14],inactive
same,Potency,[19],inactive
O=C(CCCN1CCN(c2ccc(F)cc2)CC1)NC1c2ccccc2CSc2ccccc21 (stereo unspecified),Potency,[15],inactive
same,Potency,[3],inactive
same,outcome,[5],inactive
same,Potency,[6],inactive
same,outcome,[17],inactive
same,outcome,[7],inactive
same,Potency,[8],inactive
same,outcome,[9],inactive
same,outcome,[18],inactive
same,outcome,[10],inactive
same,Potency,[11],inactive
same,outcome,[12],inactive
same,Potency,[14],inactive
same,Potency,[19],inactive
CCCc1c(OCCCOc2ccc(OCC(=O)O)cc2)ccc(C(C)=O)c1O,Potency,[15],inactive
same,outcome,[5],inactive
same,outcome,[16],inactive
same,Potency,[6],inactive
same,outcome,[17],inactive
same,outcome,[7],inactive
same,Potency,[8],inactive
same,outcome,[9],inactive
same,outcome,[18],inactive
same,Potency,[11],inactive
same,outcome,[12],inactive
same,Potency,[13],inactive
same,Potency,[14],inactive
CCCC1C(CC)=CC(CC)=CN1c1ccccc1 (stereo unspecified),Potency,[15],inactive
same,Potency,[2],inactive
same,Potency,[4],54.5 µM (active)
same,outcome,[5],inactive
same,outcome,[16],inactive
same,Potency,[6],inactive
same,outcome,[17],inactive
same,outcome,[7],inactive
same,Potency,[8],inactive
same,outcome,[9],inactive
same,outcome,[18],inactive
same,Potency,[11],inactive
same,outcome,[12],inactive
same,Potency,[13],inactive
same,Potency,[14],inactive
same,Potency,[19],49 µM (active)
NC(=O)N(O)[C@@H]1COc2cc(OCc3ccccc3)ccc21,Potency,[15],1.54 µM (active)
same,Potency,[2],inactive
same,outcome,[5],inactive
same,outcome,[16],inactive
same,Potency,[6],inactive
same,outcome,[7],inactive
same,outcome,[9],inactive
same,outcome,[18],inactive
same,outcome,[10],inactive
same,Potency,[11],inactive
same,outcome,[12],inactive
same,Potency,[13],inactive
same,Potency,[14],inactive
same,Potency,[19],inactive
